Drawing on PubChem BioAssay (EPA / NIEHS), this text covers AC50 and outcome for 20 molecules.

Test [1] addresses Bile acid receptor (Homo sapiens) (UniProt Q96RI1). In words: OT_FXR_FXRSRC1_0480: Odyssey Thera (OT) 8-hour HEK293T Protein-Complementation Assay for Farnesoid X receptor/SRC-1 Co-activator (AID 2283383). An outline of the steps:
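HEK293T cells expressing FXR and SRC-1 fused to reporter fragments were dosed with compound for 8 h; fluorescence from the reconstituted reporter marked co-activator recruitment. Gain of signal was fitted against the DMSO baseline.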

The target is the same in test [2]. Briefly: OT_FXR_FXRSRC1_1440: Odyssey Thera (OT) 24-hour HEK293T Protein-Complementation Assay for Farnesoid X receptor/SRC-1 Co-activator (AID 2283384). An outline of the steps:
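HEK293T cells were dosed with compound and read 24 h later by fluorescence intensity from protein-fragment complementation reporting FXR/SRC-1 co-activator interaction. Gain of signal was fitted relative to DMSO negative control as baseline.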

For test [3], the target named is Retinoic acid receptor RXR-alpha (Homo sapiens) (UniProt P19793). In words: OT_NURR1_NURR1RXRa_0480: Odyssey Thera (OT) 8-hour HEK293T Protein Complementation Assay for Nurr1/retinoid X receptor (RXR) (AID 2283385). A digest of the protocol:
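HEK293T cells expressing Nurr1 and RXRα fused to reporter fragments were dosed with compound for 8 hours. Complex formation was read as fluorescence intensity and analysed as gain of signal against DMSO as baseline.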

Test [4] shares this target. Briefly: OT_NURR1_NURR1RXRa_1440: Odyssey Thera (OT) 24-hour HEK293T Protein Complementation Assay for Nurr1/retinoid X receptor (RXR) (AID 2283386). An outline of the steps: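 HEK293T cells were dosed with compound and read 24 h later by fluorescence intensity in a protein-fragment complementation format, where Nurr1–RXRα interaction reconstitutes a split reporter. Activity was fitted as gain of signal relative to DMSO baseline.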

The target in test [5] is Peroxisome proliferator-activated receptor gamma (Homo sapiens) (UniProt P37231). Briefly: OT_PPARg_PPARgSRC1_0480: Odyssey Thera (OT) 8-hour Protein-Complementation Assay for Peroxisome Proliferator-activated Receptor Gamma / SRC-1 Co-activator (AID 2283387).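 Also: nuclear to cytoplasmic split Venus YFP fluorescence ratio reporting PPARg SRC-1 interaction.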 A digest of the protocol:
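HEK293T transiently transfected with PPARg and SRC-1 fused to Venus YFP fragments, compounds 8 h at 37C. Fixed, Draq5-stained cells imaged; nuclear/cytoplasmic 488 nm fluorescence ratio over at least 350 cells per image; gain fitted versus DMSO.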

Test [6] shares this target. Briefly: OT_PPARg_PPARgSRC1_1440: Odyssey Thera (OT) 24-hour Protein-Complementation Assay for Peroxisome Proliferator-activated Receptor Gamma/ SRC-1 Co-activator (AID 2283388). A digest of the protocol:
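Cells carrying the PPARg/SRC-1 fragment-complementation reporter receive compound for 24 hours, are fixed and counterstained with Draq5, then imaged. Increased nuclear relative to cytoplasmic YFP fluorescence above DMSO baseline indicates binding activity.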

Read-out in test [7]: Tumor necrosis factor receptor superfamily member 6 (Homo sapiens) (UniProt P25445)
Briefly: LTEA_HepaRG_FAS: Life Technologies and Expression Analysis (LTEA) Assay for Fas cell surface death receptor (FAS) using HepaRG (AID 2283447; active = hit-call score of the fitted dose curve at least 0.9, where 1 is the maximum; inactive = score below 0.9). As to conditions: mRNA level, 48 h; actives raise or lower the signal. A digest of the protocol:
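Differentiated HepaRG cells in serum-free induction medium were exposed 48 h to 8 half-log concentrations up to 100 uM in 0.5% DMSO, in duplicate. FAS mRNA was measured by qRT-PCR normalised to ACTB, GAPDH and POLR2A; bidirectional fit versus DMSO.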

For test [8], the target named is Estrogen receptor beta (Homo sapiens) (UniProt Q92731). In words: OT_ER_ERbERb_1440: Odyssey Thera (OT) 24-hour HEK293T Protein-Complementation Assay for Estrogen Receptor-beta/-beta Homodimer (AID 2283380).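 Also: scored as signal increase over DMSO baseline for both agonists and antagonists.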 An outline of the steps: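 HEK293T cells stably expressing ER beta LBD (aa 310-547) homodimer fragment-complementation reporter, dosed 24 h. Cells formaldehyde-fixed, Draq5-stained; gain in nuclear (agonist) or nuclear plus cytoplasmic (antagonist) fluorescence versus DMSO read by laser scanning cytometry.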
Chain of Estrogen receptor beta (Homo sapiens) (Q92731 whole entry, looked up, the tested form may be a part): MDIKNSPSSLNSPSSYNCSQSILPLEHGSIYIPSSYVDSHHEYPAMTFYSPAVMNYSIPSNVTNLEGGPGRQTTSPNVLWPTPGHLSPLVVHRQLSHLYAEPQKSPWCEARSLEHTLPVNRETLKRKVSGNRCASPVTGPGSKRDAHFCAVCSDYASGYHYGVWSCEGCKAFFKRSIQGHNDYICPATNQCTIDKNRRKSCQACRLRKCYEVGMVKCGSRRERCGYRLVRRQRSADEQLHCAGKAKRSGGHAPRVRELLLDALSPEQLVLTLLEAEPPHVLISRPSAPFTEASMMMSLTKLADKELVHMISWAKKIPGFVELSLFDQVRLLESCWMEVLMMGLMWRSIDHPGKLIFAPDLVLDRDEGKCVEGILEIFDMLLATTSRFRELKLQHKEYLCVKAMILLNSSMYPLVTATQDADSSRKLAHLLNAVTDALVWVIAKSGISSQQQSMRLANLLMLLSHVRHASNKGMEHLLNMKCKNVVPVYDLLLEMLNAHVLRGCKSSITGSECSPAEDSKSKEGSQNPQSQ

Test [9] in a line: CEETOX_H295R_11DCORT: CeeTox H295R High-throughput Steroidogenesis Assay for 11-Deoxycortisol (11DCORT) (AID 2283432; active = hit-call score of the fitted dose curve at least 0.9, where 1 is the maximum; inactive = score below 0.9;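 as to AC50: 11-deoxycortisol secreted into the medium measured by LC-MS/MS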). As to conditions: actives raise or lower the signal. A digest of the protocol:
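H295R cells prestimulated 48 h with 10 uM forskolin, then exposed 48 h to chemical in 0.1% DMSO. 11-Deoxycortisol in medium quantified by HPLC-MS/MS after MTBE extraction; bidirectional fit versus DMSO. MTT viability read in same wells.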

A short description of test [10]: CEETOX_H295R_OHPREG: CeeTox H295R High-throughput Steroidogenesis Assay for OH-Pregnenolone (OHPREG) (AID 2283434; active = hit-call score of the fitted dose curve at least 0.9, where 1 is the maximum; inactive = score below 0.9). The settings on record: actives raise or lower the signal. A digest of the protocol: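 H295R cells pre-stimulated 48 h with 10 uM forskolin, then exposed 48 h to chemical in 0.1% DMSO. 17alpha-hydroxypregnenolone in medium quantified by MTBE extraction and HPLC-MS/MS; bidirectional fit versus DMSO, viability checked by MTT.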

Test [11] can be described thus: CEETOX_H295R_CORTIC: CeeTox H295R High-throughput Steroidogenesis Assay for Corticosterone (CORTIC) (AID 2283437; active = hit-call score of the fitted dose curve at least 0.9, where 1 is the maximum; inactive = score below 0.9;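 also: corticosterone secreted into medium quantified by mass spectrometry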). The settings on record: actives raise or lower the signal. A digest of the protocol: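 H295R adrenal cells prestimulated 48 hours with 10 uM forskolin, then exposed 48 hours to chemical in 0.1% DMSO. Corticosterone in medium measured by HPLC-MS/MS after MTBE extraction; MTT viability in the same wells; bidirectional fit versus DMSO.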

Test [12] can be described thus: CEETOX_H295R_CORTISOL: CeeTox H295R High-throughput Steroidogenesis Assay for Cortisol (AID 2283438; active = hit-call score of the fitted dose curve at least 0.9, where 1 is the maximum; inactive = score below 0.9;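 also: cortisol secreted into medium quantified by LC-MS/MS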). The settings on record: actives raise or lower the signal. An outline of the steps: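 H295R human adrenal cells were prestimulated 48 h with 10 uM forskolin, then exposed 48 h to test chemical (0.1% DMSO final). Medium cortisol was quantified by HPLC-MS/MS after MTBE extraction; bidirectional fitting relative to DMSO baseline.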

Test [13] is described as follows: CEETOX_H295R_DOC: CeeTox H295R High-throughput Steroidogenesis Assay for DOC (AID 2283439; active = hit-call score of the fitted dose curve at least 0.9, where 1 is the maximum; inactive = score below 0.9). The settings on record: actives raise or lower the signal. An outline of the steps: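 H295R adrenal cells prestimulated 48 h with 10 uM forskolin, then exposed 48 h to test chemical (0.1% DMSO final). Medium 11-deoxycorticosterone extracted with MTBE, quantified by HPLC-MS/MS; bidirectional fit versus DMSO baseline; MTT viability in same wells.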

A short description of test [14]: CEETOX_H295R_PROG: CeeTox H295R High-throughput Steroidogenesis Assay for Progesterone (PROG) (AID 2283442; active = hit-call score of the fitted dose curve at least 0.9, where 1 is the maximum; inactive = score below 0.9;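 as to AC50: human H295R adrenal cells primed with 10 µM forskolin before dosing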). As to conditions: actives raise or lower the signal. An outline of the steps: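 Measured analyte is progesterone secreted by H295R cells at 48 h of chemical treatment, following 10 uM forskolin priming. Quantitation used HPLC-MS/MS against a 7-point standard curve; cytotoxicity was checked by MTT absorbance.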

Each structure is given as a SMILES string. Several values for one entry are separate records, joined by “and”; a condition that tells them apart may be missing. Equal entries are not always repeated. Results filed as inconclusive are left out. The source holds several records for some structures; these can differ, active in one and inactive in another. Activity calls are given as the source filed them. The calls were made as follows, unless noted: active = hit-call score of the fitted dose curve at least 0.9, where 1 is the maximum; inconclusive = response in the unintended direction; inactive = score below 0.9.

Chain of Retinoic acid receptor RXR-alpha (Homo sapiens) (P19793 whole entry, looked up, the tested form may be a part): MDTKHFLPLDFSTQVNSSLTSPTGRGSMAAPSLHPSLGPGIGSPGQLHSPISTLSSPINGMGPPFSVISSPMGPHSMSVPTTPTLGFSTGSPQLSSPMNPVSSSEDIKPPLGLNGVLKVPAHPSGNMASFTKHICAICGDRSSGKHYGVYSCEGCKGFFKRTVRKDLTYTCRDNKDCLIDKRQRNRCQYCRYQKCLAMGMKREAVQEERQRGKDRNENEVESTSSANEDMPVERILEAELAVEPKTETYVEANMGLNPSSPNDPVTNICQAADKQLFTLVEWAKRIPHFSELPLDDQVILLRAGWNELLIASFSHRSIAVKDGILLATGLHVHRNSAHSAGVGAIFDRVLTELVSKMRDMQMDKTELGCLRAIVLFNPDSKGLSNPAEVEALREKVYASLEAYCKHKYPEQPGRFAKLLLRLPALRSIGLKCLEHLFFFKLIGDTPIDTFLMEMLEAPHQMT
Chain of Bile acid receptor (Homo sapiens) (Q96RI1 whole entry, looked up, the tested form may be a part): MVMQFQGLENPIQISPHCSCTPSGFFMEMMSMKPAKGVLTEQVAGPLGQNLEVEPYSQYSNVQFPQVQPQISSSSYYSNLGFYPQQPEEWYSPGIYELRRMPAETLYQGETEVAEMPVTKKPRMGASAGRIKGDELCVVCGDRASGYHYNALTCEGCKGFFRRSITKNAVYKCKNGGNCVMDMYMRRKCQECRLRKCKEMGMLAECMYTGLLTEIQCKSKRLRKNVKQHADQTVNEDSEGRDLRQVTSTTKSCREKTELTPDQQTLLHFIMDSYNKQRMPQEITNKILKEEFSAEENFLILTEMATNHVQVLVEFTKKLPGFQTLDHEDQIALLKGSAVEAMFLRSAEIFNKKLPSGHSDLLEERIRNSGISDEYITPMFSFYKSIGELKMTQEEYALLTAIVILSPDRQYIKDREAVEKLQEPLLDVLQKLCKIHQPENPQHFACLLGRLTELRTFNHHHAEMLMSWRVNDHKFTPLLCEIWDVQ
Chain of Peroxisome proliferator-activated receptor gamma (Homo sapiens) (P37231 whole entry, looked up, the tested form may be a part): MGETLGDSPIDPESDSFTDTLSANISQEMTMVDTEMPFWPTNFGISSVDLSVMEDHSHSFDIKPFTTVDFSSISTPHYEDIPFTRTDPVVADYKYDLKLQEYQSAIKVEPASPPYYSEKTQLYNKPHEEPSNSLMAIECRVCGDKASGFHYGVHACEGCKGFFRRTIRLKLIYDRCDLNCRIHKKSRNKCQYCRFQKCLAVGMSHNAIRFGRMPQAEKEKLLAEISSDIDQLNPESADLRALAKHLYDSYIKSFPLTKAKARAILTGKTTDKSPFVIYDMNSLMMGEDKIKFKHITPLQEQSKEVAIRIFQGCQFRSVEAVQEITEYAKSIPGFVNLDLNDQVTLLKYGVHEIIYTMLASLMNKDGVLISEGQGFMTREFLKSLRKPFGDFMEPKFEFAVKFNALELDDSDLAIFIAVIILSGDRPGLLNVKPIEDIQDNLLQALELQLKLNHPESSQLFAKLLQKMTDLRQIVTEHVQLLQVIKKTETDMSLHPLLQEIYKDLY

Take `C=C(C)[C@H]1Cc2c(ccc3c2O[C@@H]2COc4cc(OC)c(OC)cc4[C@@H]2C3=O)O1`: the AC50 (in general, the concentration at which the activity in the assay is half-maximal) in test [1] was 12.7 µM (active); in [2] it was 9.92 µM (active); in test [3], 16 µM (active) and 12.6 µM (active); in test [4] it was 22.2 µM (active); in test [7] it was 13.1 µM (active). Besides, the result in [4], in test [5] and in [6] was inactive.
For `CCOP(=S)(OCC)OC(Cl)C(Cl)(Cl)Cl` (stereo not given), the result in test [8], in test [4], in [5], in [6] and in [7] was inactive.
In the case of `CCOP(=S)(Oc1cnc(C(C)(C)C)nc1)OC(C)C` (stereo not given), the AC50 in [4] is 78.8 µM (active). Also, the molecule was called inactive in test [4], in test [5], in [6] and in test [7].
As to `CC(C)[C@H](C(=O)O[C@H](C#N)c1cccc(Oc2ccccc2)c1)c1ccc(Cl)cc1`, the molecule was called inactive in test [8], in test [4], in [5] and in test [7].
Consider `CCc1cnc(C2=NC(C)(C(C)C)C(=O)N2)c(C(=O)O)c1` (stereo not given), for which the molecule was classed as inactive in test [4], in test [5] and in test [7].
Regarding `S=C1NCCN1`, the result in [3], in test [4], in test [5], in test [6] and in [7] was inactive.
Consider `Nc1nc(N)nc(NC2CC2)n1`, for which the outcome in test [8], in test [2], in [3], in [4], in test [9] and in test [10] was inactive. For the same molecule, the outcome in [11], in test [12], in [13], in [14] and in test [7] was inactive.
Turning to `COP(=O)(OC)C(O)C(Cl)(Cl)Cl` (stereo not given), the call in test [1], in test [4], in test [5] and in test [7] was inactive. For the same molecule, the half-maximal activity concentration (AC50) in test [2] is 25.1 µM (active).
In the case of `CN(C)C(=O)Nc1cccc(C(F)(F)F)c1`, the outcome in [8], in [3], in [4], in [5], in [10] and in [14] was inactive. Besides, in [7], the call was inactive.
In the case of `CCOP(=S)(OCC)Oc1ccc2c(C)c(Cl)c(=O)oc2c1`, the call in test [8], in test [4], in test [5], in [6], in [10] and in test [11] was inactive. For the same molecule, the outcome in [12] and in test [7] was inactive. Also, the AC50 in [9] is 5 µM (active); in [13], 1.23 µM (active); in test [14] it was 2.59 µM (active).
For the molecule `CCC(=NOC/C=C/Cl)C1=C(O)CC(C2CCOCC2)CC1=O` (stereo not given), the molecule was classed as inactive in [8], in test [4], in test [5], in test [6] and in test [7].
Regarding `CCCCN(CC)c1c([N+](=O)[O-])cc(C(F)(F)F)cc1[N+](=O)[O-]`, the call in test [8], in [3], in test [4], in test [5], in test [10] and in test [11] was inactive. Further, the result in [12], in test [13], in test [14] and in test [7] was inactive.
On to `CCOP(=S)(OCC)Oc1cc(C)nc(C(C)C)n1`, for which the call in [5], in test [6], in [10], in test [13] and in [7] was inactive. Also, the AC50 is 50 µM (active) in test [9], 36.6 µM (active) in test [11], 50 µM (active) in [12] and 26 µM (active) in test [14].
As to `CCOP(=S)(OCC)SCCSCC`, the molecule was called inactive in test [8], in [5] and in test [7].
On to `CCNc1nc(Cl)nc(NC(C)(C)C#N)n1`, for which the molecule was called inactive in [8], in [3], in test [4], in test [5], in [9] and in test [10]. Besides, the call in test [11], in test [12], in test [13], in test [14] and in test [7] was inactive.
With `CN1COCN(Cc2cnc(Cl)s2)C1=N[N+](=O)[O-]`, the outcome in [2], in [4], in test [5], in [6] and in test [7] was inactive.
For `FC(F)C(F)(F)OCC(Cn1cncn1)c1ccc(Cl)cc1Cl` (stereo not given), the outcome in test [8], in test [1], in [5], in test [6], in test [9] and in test [10] was inactive. Further, the outcome in test [11], in test [12], in test [13] and in test [14] was inactive. Moreover, the AC50 in test [7] was 72.2 µM (active).
Regarding `CCOP(=S)(OCC)Oc1ccc([N+](=O)[O-])cc1`, the call in test [3], in test [4], in test [5], in test [6], in test [10] and in test [11] was inactive. Also, the call in [7] was inactive. Further, the concentration at half-maximal activity (AC50) was 2.57 µM (active) in test [9], 1.93 µM (active) in test [12], 0.775 µM (active) in [13] and 0.444 µM (active) in test [14].
`CON=C(C(=O)OC)c1ccccc1CON=C(C)c1cccc(C(F)(F)F)c1`: the outcome in [4], in [5] and in test [7] was inactive.
For the molecule `CCOP(=O)(SC(C)CC)N1CCSC1=O` (stereo not given), the result in test [4], in test [5] and in test [7] was inactive.
